Molecules are shown by their SMILES. Out of some 2,100 compounds screened, about 480 (23%) were called active. Inconclusive results (about 5%) are left out.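 The calls were made as follows: active = fitted curve reaches 40% activation at or below the top valid concentration, in every replicate test; inconclusive = replicate tests disagree on the call; inactive = the rest, including activity in the opposite direction.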 Not all results are given here. Results with a measured potency or affinity are listed apart.

A short description of this assay: activators raising PGC1a acetylation in cells, dose response, cell-based, cherry-picked samples, set 6 (AID 720513).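 Also: cells made to overexpress flag tagged PGC1a plus GCN5 acetyltransferase by viral infection.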 To be noted: U2OS PGC1a acetylation AlphaLISA, overnight, 0 = neutral, -100 = inhibitor control; series mostly up to 19.5 µM; activation (acetylation increase): at the top concentration.
Take `C[C@@H]1CN([C@@H](C)CO)C(=O)CCCn2nncc2CO[C@H]1CN(C)S(=O)(=O)c1ccc(Cl)cc1`: the “activation (acetylation increase)” value is -1.78% (inactive).
Regarding `COCCCNC(=O)c1ccc(Cn2c(=O)c3ccccc3n(Cc3ccccc3C)c2=O)cc1`, the “activation (acetylation increase)” value was 39.4% (inactive).
The figure for `CCCCN(CCCC)CCNC(=O)c1ccc2nc(-c3ccccc3NC(C)=O)c(=O)[nH]c2c1` is 28.6% (inactive).
Regarding `CCCOc1ccc2ccccc2c1/C=C1\SC(=O)NC1=O`, the “activation (acetylation increase)” value was -9.84% (inactive).
The figure for `Nc1nc(SCC(=O)Nc2ccccc2Sc2ccc(Cl)cc2)n[nH]1` is 19.6% (inactive); for `C[C@@H]1CN([C@H](C)CO)C(=O)c2cc(-c3ccccc3)cnc2O[C@H]1CN(C)C(=O)Cc1ccccn1` it is -7.93% (inactive).
Turning to `CN(C)CCNC(=O)c1cccc2c(-c3ccc(F)c(F)c3)coc12`, the “activation (acetylation increase)” value is 20.9% (inactive).
`O=C(CSc1nnc(-c2ccco2)n1-c1ccccc1)Nc1c(Cl)cc(Cl)cc1C(=O)O`: the “activation (acetylation increase)” value was 9.43% (inactive).
The figure for `Cc1ccc2oc(Nc3nc(C)c(C)c(C)n3)nc2c1` is -3.44% (inactive); for `CC(c1ccccc1)N1C(=O)NC(NC(=O)c2cccnc2)(C(F)(F)F)C1=O` (centres undefined) it is 7.53% (inactive); for `COC(=O)/C=C/c1cnc2ccccc2c1` it is -0.261% (inactive).
Take `CCC(=O)Nc1cccc(C(=O)/C=C/c2ccccc2)c1`: the “activation (acetylation increase)” value is -64.7% (inactive).
As to `O=C(/C=C/c1cccs1)c1ccc(NC(=O)c2cccc(Br)c2)cc1`, the “activation (acetylation increase)” value is -11.5% (inactive).
On to `CCC(=O)Nc1ccnc(-c2cccnc2)n1`, for which the “activation (acetylation increase)” value is 22.6% (inactive).
Regarding `O=C(CCS(=O)(=O)c1ccc(Cl)cc1)Nc1nccs1`, the “activation (acetylation increase)” value was 12.8% (inactive).
`OC[C@H]1[C@H](c2ccc(C#CC3CCCC3)cc2)[C@@H]2CN(CCC(F)(F)F)CCCCN12`: the “activation (acetylation increase)” value was -58% (inactive).
As to `COc1ccc(CN(C)C[C@@H]2Oc3ccc(NS(=O)(=O)c4c(C)noc4C)cc3C(=O)N([C@@H](C)CO)C[C@@H]2C)cc1`, the “activation (acetylation increase)” value was 38% (inactive).
To `C[C@H]1CCCCO[C@H](CN(C)Cc2ccncc2)[C@@H](C)CN([C@@H](C)CO)C(=O)c2cc(NS(=O)(=O)c3ccccc3)ccc2O1` belongs -16.6% (inactive); to `O=C1C=CCCN1C(=O)/C=C/c1cccc(C(F)(F)F)c1`, -79.7% (inactive).
Regarding `COc1ccc(C#Cc2ccc([C@H]3[C@@H](CO)N4CCCCN(C(=O)Nc5ccc(F)cc5)C[C@H]34)cc2)cc1`, the “activation (acetylation increase)” value is -94.6% (inactive).
Turning to `C[C@@H]1CN([C@@H](C)CO)C(=O)Cc2cc(NC(=O)C3CCCCC3)ccc2O[C@@H]1CN(C)Cc1ccc(Cl)c(Cl)c1`, the “activation (acetylation increase)” value is 31.6% (inactive).
Take `CC(C)CC#Cc1ccc([C@H]2[C@H](CO)N3C(=O)CN(C(=O)Nc4cc(F)ccc4F)C[C@@H]23)cc1`: the “activation (acetylation increase)” value was -34.3% (inactive).
`O=C(COC(=O)c1cc[n+]([O-])cc1)Nc1cccc(Cl)c1Cl`: the “activation (acetylation increase)” value was 18.2% (inactive).
Take `Cc1c(Cl)cccc1Nc1ncccc1C(=O)O`: the “activation (acetylation increase)” value was -8.63% (inactive).
The figure for `Cc1noc(C)c1NC(=O)N(C)C[C@H]1OCCCC[C@@H](C)Oc2ccc(NC(=O)Cc3ccccc3)cc2C(=O)N([C@@H](C)CO)C[C@@H]1C` is -3.05% (inactive); for `C[C@@H]1CN([C@H](C)CO)C(=O)c2cc(NS(=O)(=O)c3cccs3)ccc2O[C@@H]1CN(C)S(=O)(=O)c1ccc(F)cc1` it is 2.7% (inactive).
Turning to `Cc1ccc(S(=O)(=O)N[C@@H]2CC[C@@H](CCNC(=O)c3ccccc3F)O[C@H]2CO)cc1`, the “activation (acetylation increase)” value was 6.51% (inactive).
As to `O=C(CSc1nc2ccc(Cl)cc2[nH]1)c1ccc2c(c1)OCO2`, the “activation (acetylation increase)” value was 6.16% (inactive).
Take `Cn1c(=O)c2cc(S(=O)(=O)NCCC(=O)NCc3ccccc3Cl)ccc2n(C)c1=O`: the “activation (acetylation increase)” value is 4.26% (inactive).
In the case of `CCOc1ccc2nc(NCCCNC(=O)c3cc(OC)c(OC)c(OC)c3)c(C#N)cc2c1`, the “activation (acetylation increase)” value is -5.62% (inactive).
As for `CCCNC(=O)c1ccc(COc2ccc(Cl)cc2)o1`, the “activation (acetylation increase)” value was 0.816% (inactive).
On to `O=C(COc1ccc(Br)cc1)NCCNC(=O)c1cccnc1`, for which the “activation (acetylation increase)” value was 71.5% (inactive).
To `Cc1cc(OCC(=O)NNC(=O)c2cnccn2)cc(C)c1Cl` belongs -4.82% (inactive); to `O=C(C[C@@H]1C[C@@H]2c3cc(NC(=O)Nc4ccccc4F)ccc3O[C@@H]2[C@H](CO)O1)NCc1ccc(Oc2ccccc2)cc1`, 9.89% (inactive).
As to `CCc1cc2c(N3CCN(c4nnc(CC)s4)CC3)ncnc2s1`, the “activation (acetylation increase)” value was -4.99% (inactive).
As for `COc1cccc(-c2ccc(C3[C@H]4CNC[C@@H]3N4Cc3ccc4c(c3)OCO4)cc2)c1` (some centres undefined), the “activation (acetylation increase)” value is -12.3% (inactive).
Consider `COc1ccc(-c2ccc(C3[C@@H]4CN(Cc5cc(OC)cc(OC)c5)C[C@H]3N4)cc2)cc1` (some centres undefined), for which the “activation (acetylation increase)” value is -98.7% (inactive).
`O=C(Nc1ccccc1)C1=C(c2ccccc2)S(=O)(=O)CCS1(=O)=O`: the “activation (acetylation increase)” value was -95.9% (inactive).
For the molecule `Cn1nc(-c2ccccn2)nc2c(=O)n(C)c(=O)nc1-2`, the “activation (acetylation increase)” value was -108% (inactive).
As for `COc1cc(C(=O)N2CCN(S(=O)(=O)c3cccc(F)c3)CC2)ccc1OCC(=O)N1CCOCC1`, the “activation (acetylation increase)” value is 15.1% (inactive).
Consider `CN(C)c1ccc(C=C2SC(=S)NC2=O)cc1`, for which the “activation (acetylation increase)” value was -60.6% (inactive).
`CCOC(=O)/C(C#N)=C1/C(=O)N(Cc2ccccc2)c2ccccc21`: the “activation (acetylation increase)” value was 36.9% (inactive).
With `CC(=O)c1coc2c1cc(O)c1ccccc12`, the “activation (acetylation increase)” value was -14.2% (inactive).
In the case of `CSc1nc2c(c(=O)[nH]c(=O)n2C)n1Cc1ccccc1`, the “activation (acetylation increase)” value is -24.9% (inactive).
`Cn1c(=O)c2c(ncn2CC(=O)O)n(C)c1=O`: the “activation (acetylation increase)” value was -6.17% (inactive).
To `C/C=C/Cn1c(SCc2ccc(Cl)cc2)nc2c1c(=O)[nH]c(=O)n2C` belongs -18.2% (inactive); to `CCOCCn1c(N2CCN(c3ccccc3)CC2)nc2c1c(=O)n(C)c(=O)n2C`, 3.02% (inactive).
To `CCn1c(Oc2ccccc2F)nc2c1c(=O)n(C)c(=O)n2C` belongs -23% (inactive).
Regarding `CCOCCCNc1nc2c(c(=O)n(C)c(=O)n2C)n1CCCc1ccccc1`, the “activation (acetylation increase)” value is 41% (inactive).
In the case of `CC(C)CN1CCN(C(=O)COC(=O)c2ccc(S(C)(=O)=O)c([N+](=O)[O-])c2)CC1`, the “activation (acetylation increase)” value is -74.6% (inactive).
In the case of `CCC(=O)N[C@H]1CC[C@H](CC(=O)OC)O[C@H]1CO`, the “activation (acetylation increase)” value was -20.6% (inactive).
Take `CCCc1ccc(C(O)c2ncc(-c3cccc(F)c3)[nH]2)cc1` (centres undefined): the “activation (acetylation increase)” value was 9.11% (inactive).
Turning to `COc1ccc(S(=O)(=O)Nc2ccc3c(c2)C(=O)N([C@H](C)CO)C[C@@H](C)[C@H](CN(C)C(=O)Nc2ccc(C(F)(F)F)cc2)OCCCC[C@@H](C)O3)cc1`, the “activation (acetylation increase)” value was -7% (inactive).
To `O=C(OCc1nnc(-c2ccccc2)o1)C1=COCCO1` belongs 5.96% (inactive); to `C=CCn1c(SCc2c(C)noc2C)nc2ccccc2c1=O`, -6.19% (inactive).
For `C[C@@H]1CN([C@@H](C)CO)S(=O)(=O)c2ccc(-c3ccccc3)cc2O[C@@H]1CN(C)C(=O)c1ccccc1F`, the “activation (acetylation increase)” value was -30% (inactive).
For the molecule `CCn1c(C(C)NC(=O)c2ccccc2C)n[nH]c1=S` (centres undefined), the “activation (acetylation increase)” value was 26% (inactive).
The figure for `COc1ccc(C#Cc2ccc([C@H]3[C@@H](CO)N4CCCCN(C(=O)Nc5ccccc5)C[C@H]34)cc2)cc1` is -91% [at 21 µM] (inactive).
With `O=C(Cn1ncc(Cl)c(Cl)c1=O)NC(=O)NC1CCCCC1`, the “activation (acetylation increase)” value is -38.6% (inactive).
